In PubChem BioAssay AID1578 (Sanford-Burnham Center for Chemical Genomics, 2009) one finds inhibition data, which are given here for 102 compounds.

SMILES strings stand for the structures. The campaign covered roughly 290,000 compounds. About 3,000 (1%) were called active. This is one part of a sample in which actives are shown more often than they occur. A number with no mark means an inactive call. Rule as the data show it: active = inhibition mostly above about 36% (no sharp cut-off); inactive = mostly below about 34%.

This test can be described thus: inhibition of NOD1-driven NF-kB reporter – cell-based, luminescence, uHTS, primary screen (AID 1578).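 Also: HEK-293T reporter cells stimulated with the NOD1 agonist gamma-tri-DAP.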 The note with it: NOD1-driven NF-kB luciferase reporter cells, at 4 µM, stronger effect = higher value.
Turning to `CN(C)C(=O)c1cc(F)ccc1Sc1cc(Cl)ccc1Cl`, the inhibition is -6.9%.
As for `COc1ccc(CCNC2CC(=O)N(C3CCCCC3)C2=O)cc1OC` (configuration not stated), the figure is -7.3%.
As for `N#CC(Cc1cccc(CC(C#N)(c2ccccc2)c2ccccc2)c1)(c1ccccc1)c1ccccc1`, the figure is 4.8%.
Turning to `CC(C)C(=O)OC/C(O)=C(\C#N)c1nc2ccccc2[nH]1`, the inhibition is 0.8%.
For `COc1ccc(-c2cc3nc(C)cc(N)n3n2)cc1` the value was -3.5%; for `COc1ccc(-c2c(C#N)c(N)nc(Sc3ccc(Cl)cc3)c2C#N)cc1`, -0.6%.
For `Cn1c2ccccc2c(=O)c2cc(C#CC3(O)CCCCC3)ccc21` the value was 35%; for `Nc1c(N2CCN(c3ccccc3)CC2)c2ccccc2oc1=O`, 60.8% (active); for `CCN1C(=O)N(CC)C2NC(=S)NC21` (configuration not stated), 8.6%.
As for `COc1ccc([N+](=O)[O-])cc1Nc1ncnc2ccccc12`, the figure is -1.9%; as for `O=C(CSc1ncccc1C(=O)O)NC12CC3CC(CC(C3)C1)C2`, -37.8%.
`C/C(=N\NC(=O)c1nnn(-c2nonc2N)c1CSc1ccccc1)c1cccnc1`: the inhibition was -4.5%.
As for `O=C(c1ccc(-c2nc3ccccc3s2)s1)N1CCOCC1`, the figure is 82.9% (active); as for `CN(C)CCCN(Cc1cc2cc3c(cc2[nH]c1=O)OCO3)C(=S)Nc1ccccc1`, -23.7%.
For `COc1ccc(C2CC(c3ccc4ccccc4c3OC(C)=O)=NN2C(C)=O)cc1` (configuration not stated) the value was -2.5%.
For `CC(=O)OC[C@H]1O[C@@H](O/N=C(\C)CCN2CCCCc3nc(C)c(C)cc32)[C@H](OC(C)=O)[C@@H](OC(C)=O)[C@@H]1OC(C)=O` the value was -2.5%.
With `O=C(NCc1ccco1)C(Cc1ccccc1)N1C(=O)C2C3C=CC(C3)C2C1=O` (configuration not stated), the inhibition was 1.7%.
As to `COc1ccc(-c2cn[nH]c2-c2ccc(OCc3ccc([N+](=O)[O-])cc3)cc2O)cc1`, the inhibition was 91.5% (active).
As for `CCN(CC)S(=O)(=O)c1cccc(C(=O)N[C@H](C(=O)OCC(=O)Nc2ccccc2)C(C)C)c1`, the figure is -24.7%.
As for `COc1cc2c(cc1OC)C(c1ccc(-c3ccccc3Cl)o1)=NCC2`, the inhibition is 75.2% (active).
As for `C=C1C(C(=O)Nc2ccc(F)cc2)C1C(=O)Nc1ccc(F)cc1` (configuration not stated), the figure is 3.1%; as for `COc1ccccc1N1CCN(CC(O)c2ccc3cc[nH]c3c2)CC1` (configuration not stated), -10.9%.
As for `COc1ccc2nc(N/C(N)=N/C(=S)Nc3ccccc3)nc(C)c2c1`, the figure is 29.9%; as for `O=C(NCc1ccncc1)C(=O)Nc1nc(C23CC4CC(CC(C4)C2)C3)cs1`, -11.3%.
In the case of `CC(C)(C)c1ccc(C(=O)N/N=C/c2cccc(Cl)c2)cc1`, the inhibition is 72.3% (active).
For `O=C(CCNS(=O)(=O)/C=C/c1ccccc1)NCCc1c[nH]c2ccccc12` the value was -0.1%; for `O=S(=O)(Nc1cc(Sc2cccc3cccnc23)c(O)c2ccccc12)c1ccc(F)cc1`, -23.7%; for `CCN1C(=O)c2ccccc2Sc2ccc(C(=O)NC(C)C)cc21`, 0.6%.
For `CCc1c(C)nc2ncnn2c1NCCc1ccc(OC)cc1` the value was 53.3%; for `CCOCCOC(=O)Cn1cnc2scc(-c3ccc(C)cc3)c2c1=O`, -15.2%.
For `Cc1ccc2nc(Cl)c3nnnn3c2c1` the value was 83.8% (active); for `O=C(O)CCCn1cc(NC(=O)c2c(F)cccc2F)cn1`, -50.2%.
As to `COc1ccc(-c2nc3c4ccccc4ccn3c2CN2CCCCC2)cc1OC`, the inhibition is -8.1%.
For `COc1ccccc1CCNC(=O)c1ccoc1C`, the inhibition was -33.7%.
As for `CCCCCC1=NN2C(=O)CC(=O)N=C2S1`, the figure is 11.6%; as for `CCOc1cc(NC(=O)CCl)c(OCC)cc1NC(=O)CCl`, 71.2% (active); as for `COc1ccc(CNC(=O)CCSCc2ccc(C)cc2)cc1`, -7.5%.
For `Cc1nn(C)cc1CN(C)Cc1c(C(=O)N(C)Cc2ccccc2)nc2ccccn12` the value was -20.3%.
Turning to `O=C(O)/C=C\C(=O)NNC(=O)c1cc(-c2ccccc2)n[nH]1`, the inhibition is -10%.
For `Cc1nc2c(c(=O)n1Cc1ccccc1Cl)c1nc3ccccc3nc1n2Cc1ccco1` the value was 17.8%.
For `Nc1ccc(-c2nc3ccccc3o2)cc1`, the inhibition was 5.8%.
For `Cc1ccc(C2=NN(C3=NN=C(N)Cc4ncnn43)C(O)(C(F)(F)F)C2)cc1` (configuration not stated) the value was -15.4%.
As for `O=S(=O)(NC1CCCC1)c1ccc(Br)s1`, the figure is -14%.
As for `Cn1nccc1C(=O)N1CCN(c2cccc(C(F)(F)F)c2)CC1`, the figure is -2.5%.
On to `CC(=O)Nc1ccc(C(=O)N/C(=C/c2ccccc2)C(=O)Nc2cccc(C(=O)O)c2)cc1`, for which the inhibition is -27.4%.
As for `Fc1ccccc1Cn1cnc(NC(=S)NCCc2ccccc2)n1`, the figure is 47.4% (active); as for `O=C(O)Cc1ccc(NC(=S)NCc2ccco2)cc1`, -27.1%; as for `CCCCn1c(-c2csc3ccccc23)n[nH]c1=S`, 5.2%.
`COc1ccc(CCNC(=O)CN(c2ccc(OC)c(OC)c2)S(=O)(=O)c2ccc(C)cc2)cc1`: the inhibition was 32.6%.
As for `C[C@@H](CN=[N+]=[N-])CN1CC[C@H](C(C)(C)C)CCC1=O`, the figure is -15.8%.
For `Cc1ccc(NC(=O)/C=C/c2cccc(C(F)(F)F)c2)cc1` the value was 15.4%.
Take `COc1cccc2cc(C(=O)C3=C(O)C(=O)N(CCN4CCOCC4)C3c3ccc(C(C)(C)C)cc3)oc12` (configuration not stated): the inhibition is -11.6%.
`COc1ccc(/C=N/NC(=O)CCC(=O)Nc2ccccc2)cc1OC`: the inhibition was -8.6%.
As for `CC(C)(C)NC(=O)CSc1nc2scc(-c3ccccc3)c2c(=O)[nH]1`, the figure is 25.7%; as for `O=C(CNC(=O)c1ccc2c(c1)OCO2)N/N=C(Br)/C=C/c1ccccc1`, 80% (active).
Consider `COc1cc(CNC2CCCCCCC2)ccc1OCC(N)=O`, for which the inhibition is -34.5%.
For `COc1ccc(OCc2nc(N)nc(Nc3cccc(C)c3C)n2)cc1` the value was -7%.
For the compound `Cc1ccc(Cn2nnc3c(=O)[nH]c(C4CCCN(S(=O)(=O)c5ccc(F)cc5)C4)nc32)cc1` (configuration not stated), the inhibition is -17.1%.
For `O=C(Nc1ccc(-c2n[nH]c(=S)o2)cc1)c1ccccc1Cl` the value was -4.7%; for `COc1cccc(N2CCN(C(=O)c3cc4cc(Cl)ccc4[nH]3)CC2)c1`, -4.9%; for `Cc1oc2ccc(O)c(CN3CCOCC3)c2c1C(=O)c1ccc(Cl)cc1`, 27.5%.
On to `CCN(CC)S(=O)(=O)c1ccc2c(c1)c(=O)c(C(=O)NCCOC)cn2C`, for which the inhibition was -12.6%.
As for `CCSC1=C(C#N)C(c2ccccc2Cl)C(C(=O)c2cccs2)C(O)(C(F)(F)F)N1` (configuration not stated), the figure is 64.5% (active).
With `CC(=O)c1ccccc1NC(=O)COC(=O)/C(=C/c1ccccc1)n1nnnc1C`, the inhibition is -8%.
For `CCOC(=O)Cc1csc(NC(=O)CSc2nc(-c3ccccc3)c(C#N)c(=O)[nH]2)n1` the value was -50.8%; for `COc1ccc(C2N3CC4(C)CN2CC(C)(C3)C4=O)cc1OC` (configuration not stated), -7.8%; for `O=C(O)/C(=C\c1cccs1)Sc1nnc(-c2ccc(F)cc2)o1`, -11.6%.
For `COc1ccc(N(CC(=O)Nc2cc([N+](=O)[O-])ccc2C)S(C)(=O)=O)cc1OC` the value was 1.1%; for `CCN1C(=O)/C(=C\N(C(C)=O)c2ccccc2)OC1=S`, 55.5% (active).
As for `COc1ccc(-c2nn(-c3ccccc3)cc2C(=O)O)cc1`, the figure is 18.9%; as for `CCc1nc(SCC(=O)N2CCCc3ccccc32)c2oc3ccccc3c2n1`, 0.5%.
Consider `COCCCNC(c1ccccc1)c1ccncc1` (configuration not stated), for which the inhibition is -23.2%.
Take `Nc1ncnc(NC2CCS(=O)(=O)C2)c1[N+](=O)[O-]` (configuration not stated): the inhibition is 11.8%.
For `CCOC(=O)c1c(C)[nH]c(C)c1C(=O)CSc1nc2ccccc2c(=O)n1-c1ccc(C)cc1` the value was -25.1%; for `COc1cccc2sc(Nc3nnc(-c4cccs4)o3)nc12`, 84.7% (active).
For the compound `CCn1c(=O)n(CC)c2cc(N3CCCC3)c(NC(=O)c3c(F)cccc3F)cc21`, the inhibition is -5.8%.
As for `O=C(Nc1ccc(F)cc1)c1nc[nH]c1C(=O)Nc1ccc([N+](=O)[O-])cc1`, the figure is 45%; as for `ClC(/C=N/n1cnnc1)=C/c1ccccc1`, 1.7%.
For `COc1cccc(C(=O)NCCNC(=O)c2ccc(C)nc2)c1` the value was -6.6%; for `Cc1c(C(=O)N2CCN(c3ccccn3)CC2)sc2ncnc(N3CCOCC3)c12`, -12.5%.
Take `Cc1nc(SCC(=O)N2CCN(c3ccccc3)CC2)c2oc3ccccc3c2n1`: the inhibition was 33.4%.
For `CCS(=O)(=O)CCSc1nc2ccccc2s1` the value was -2.7%; for `CC(=O)Nc1cc2nn(-c3ccccc3)nc2cc1Cl`, -27.6%; for `COc1ccc(C(=O)Nc2cc(C)on2)cc1[N+](=O)[O-]`, -31.1%.
For `Nc1nc(Nc2ccccc2)nc2ccccc12` the value was -85.2%; for `CCOC(=O)c1ccc(-n2c(C)ccc2C)cc1`, -10.6%; for `Cc1[nH]n(-c2ccccc2)c(=O)c1/C=N/N1CCOCC1`, 6.6%.
For `Cc1cc(OCC(=O)NCCc2cccc(F)c2)c2c(C)cc(=O)oc2c1`, the inhibition is 21.7%.
Regarding `COCCn1nnnc1C(CC(C)C)N1CCN(c2ccccc2)CC1` (configuration not stated), the inhibition is -24.8%.
Consider `Cc1cc(C(=O)Nc2ccccn2)cs1`, for which the inhibition was -53.4%.
For `Cc1csc(NC(=O)c2cc3c(s2)CCCC3)n1` the value was -106%; for `CCN(CC)S(=O)(=O)c1ccc(N=Cc2c(C)c(C#N)c(=O)n(C)c2O)cc1`, -9.8%; for `O=C(Nc1ccccc1)c1ccc(CN2CCc3ccccc3C2)cc1`, 37.2%.
For `Cc1ccccc1NS(=O)(=O)c1ccc(OCC(=O)NCc2ccco2)cc1` the value was -20.7%.
As for `CCOc1cccc(NC(=O)C2CC(=O)N(C)C(=Nc3cccc(F)c3)S2)c1` (configuration not stated), the figure is 73.6% (active).
For the compound `COc1ccc(-n2c(Cc3cccn3C)nnc2SCC(=O)Nc2ccccc2OC)cc1`, the inhibition is 55%.
As for `Cc1ccc(NC(=O)c2cc(=O)c3ccccc3o2)cc1S(=O)(=O)N1CCOCC1`, the figure is -6.6%; as for `COc1ccc(-c2csc(-c3[nH]cnc3N)n2)cc1`, -36.1%; as for `CC(=O)Nc1nnc(CSCc2ccccc2F)s1`, -5.5%.
For `Cc1cc(/C=c2/sc3nc4ccccc4n3c2=O)c(C)n1-c1ccccn1` the value was 74.4% (active); for `CCOC(=O)c1c(C)oc2c1c(C=NC1CCS(=O)(=O)C1)c(O)c1ccccc12` (configuration not stated), 75.8% (active); for `COc1cccc(NC(=O)CN2C(=O)COc3ccc(Cl)cc32)c1`, 26.8%.

One may read the inhibition as the relative decrease from the control value, in per cent.
